# From the supplement of paper PMC13380429
# Tested on: Vero E6 infected with SARS-CoV-2
# Test: morphology score (similarity to uninfected cells); higher = more like uninfected cells
# Details: 24 h
row,Compound,morphology score
1,COCc1nnc(N2CC(Oc3ccc(F)cc3Cl)C2)n1-c1ccc(OC)nc1 (10 µM),-0.109
2,CNCc1cc(-c2ccccc2F)n(S(=O)(=O)c2cccnc2)c1 [vonoprazan] (10 µM),0.00653
3,CCCN(CCC)[C@H]1CCc2ccc(O)cc2C1 [7-hydroxy-DPAT] (10 µM),-0.355
4,C[C@H](CSC(=O)c1ccccc1)C(=O)N1C[C@@H](Sc2ccccc2)C[C@H]1C(=O)O [zofenopril-calcium] (10 µM),0.0896
5,CC1(C)O[C@@H]2[C@@H](CO[C@@]3(COS(N)(=O)=O)OC(C)(C)O[C@@H]23)O1 [topiramate] (10 µM),0.00625
6,OC(CCN1CCCCC1)(c1ccccc1)c1ccccc1 [pridinol] (10 µM),0.0166
7,NC1CCN(c2cccc(Cl)n2)CC1 (10 µM),-0.122
8,Cc1cccc(C)c1NC(=O)CN1CCCC1=O [nefiracetam] (10 µM),0.0495
9,COc1cc(Nc2ncc(F)c(Nc3ccc4c(n3)NC(=O)C(C)(C)O4)n2)cc(OC)c1OC (10 µM),0.09
10,O=C(O)c1ccc2c(c1)C(=O)N(c1cccc(Oc3ccc([N+](=O)[O-])cc3)c1)C2=O (10 µM),0.173
11,COc1cc(OC)nc(O[C@H](C(=O)O)C(OC)(c2ccccc2)c2ccccc2)n1 [darusentan] (10 µM),-0.0345
12,CC1(COc2ccc(CC3SC(=O)NC3=O)cc2)CCCCC1 (centres undefined) [ciglitazone] (10 µM),0.036
13,CC(=O)N[C@H]1[C@H]([C@H](O)[C@H](O)CO)OC(O)(C(=O)O)C[C@@H]1O (mixture of isomers) [aceneuramic-acid] (10 µM),0.0132
14,CCCN1C[C@H](CSC)C[C@@H]2c3cccc4[nH]cc(c34)C[C@H]21 [pergolide] (10 µM),0.343
15,O=c1ncccn1[C@@H]1O[C@H](CO)[C@@H](O)[C@H]1O [zebularine] (10 µM),0.0754
16,CN(CCOc1ccc(NS(C)(=O)=O)cc1)CCc1ccc(NS(C)(=O)=O)cc1 [dofetilide] (10 µM),0.059
17,O=C(O)CCCCC(=O)O [adipic-acid] (10 µM),-0.0456

row,Compound,morphology score
1,C=C(C)[C@H]1CN[C@H](C(=O)O)[C@H]1CC(=O)O [kainic-acid] (10 µM),0.338
2,Cc1cccc(C)c1-n1c(=O)c2cnc(Nc3ccc(N4CCN(C)CC4)cc3)nc2n2c3ccccc3nc12 (0.833333 µM),-0.0551
3,CC(=O)c1ccc2c(c1)C(=O)C1(CC1)O2 [spizofurone] (10 µM),-0.0677
4,CS(=O)(=O)Nc1ccc2oc3c(OC(F)F)ccc(C(=O)Nc4c(Cl)cncc4Cl)c3c2c1 [oglemilast] (10 µM),0.291
5,CN1CCN(C2=Cc3ccccc3Oc3ccc(Cl)cc32)CC1 (10 µM),0.217
6,Cc1c(Cn2c(C)nc3c(C(=O)O)cc(N4CCOCC4)cc32)cccc1C(F)(F)F (0.833333 µM),-0.135
7,CCCOc1ccc2c(c1)CC[C@@H]1[C@@H]2CC[C@]2(C)[C@@H](OC)CC[C@@H]12 [promestriene] (10 µM),0.169
8,O=C(c1cn(Cc2cncn2Cc2ccc(Br)cc2)cc1-c1cccc2ccccc12)N1CCOCC1 (0.833333 µM),0.342
9,COc1cc(C(=O)OCCCN2CCCN(CCCOC(=O)c3cc(OC)c(OC)c(OC)c3)CC2)cc(OC)c1OC [dilazep] (0.833333 µM),-0.00497
10,c1ccc(CN2CCC3(CCc4ccccc43)CC2)cc1 (10 µM),0.228
11,N=C(N)NC(=N)Nc1cccc(Cl)c1 [m-chlorophenylbiguanide] (10 µM),-0.0474
12,O=C(N[C@@H](Cc1c[nH]c2ccccc12)C(=O)O)c1ccc(Cl)cc1 [benzotript] (10 µM),-0.049
13,Clc1ccc2nsnc2c1NC1=NCCN1 [tizanidine] (10 µM),-0.0251
14,O=C1[C@@H]2[C@H]3CC[C@H](C3)[C@@H]2C(=O)N1C[C@@H]1CCCC[C@H]1CN1CCN(c2nsc3ccccc23)CC1 [lurasidone] (10 µM),0.0507
15,CC1=C(C(=O)Nc2cc3cn[nH]c3cc2F)C(c2ccc(C(F)(F)F)cc2)CC(=O)N1 (centres undefined) (10 µM),0.426
16,CN[C@@H](C)C(=O)N[C@H](C(=O)N1CCC[C@H]1c1nc(C(=O)c2ccc(F)cc2)cs1)C1CCCCC1 (10 µM),0.403
17,Cn1cc(-c2ccc(F)c(C(F)(F)F)c2)nc1C1CCN(c2ncnc3[nH]ncc23)CC1 (10 µM),0.119
